Data reported in PubChem BioAssay (NCI).
This is part of a sample that, as a whole, favours compounds with a hit. Of some 79,000 tested, about 15% had one in any assay. A number with no mark means an inactive call. The source made the active and inactive calls. No stated cut-off is given here; in the data, active means growth inhibition above about 70%; inactive means the rest.

Experiment: NCI Yeast Anticancer Drug Screen. Data for the sgs1 mgt1 strain (AID 161);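 further: 0% = growth of cultures given vehicle only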
Conditions: S. cerevisiae sgs1 mgt1 strain, at 50.0 µM, stronger effect = higher value
In short: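 Compounds are added to genetically altered yeast, and growth is compared with cultures given vehicle alone to give percent inhibition.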

Structure (SMILES)	growth inhibition
c1ccc(NC2=NCCN2)nc1	62.3%
C[CH2][Sn]([CH2]C)([CH2]C)[O]C(=O)CO	86.6% (active)
CC12CCC(O)CC1CCC1C2CCC2(C)C1CC1CC(=O)OC12 (configuration not stated)	99% (active)
Nc1ccc(N=Nc2ccccc2)cc1	37.4%
C[n+]1c(/C=C/c2ccc(O)c3ncccc23)[se]c2ccccc21	92.3% (active)
COC(=O)C1=C(C)N2CCSC2(C)C(C(=O)OC)C1c1cccc(Cl)c1 (configuration not stated)	82.3% (active)
O=[N+]([O-])/C=C/c1ccccc1	98% (active)
CC12CCC(O)CC1CCC1C2CCC2(C)C(C(=O)CC(O)C(F)(F)F)CCC12 (configuration not stated)	67.5%
CC(C)NCC(O)c1ccc(O)c(O)c1.[Pt].c1ccc([PH+](c2ccccc2)c2ccccc2)cc1.c1ccc([PH+](c2ccccc2)c2ccccc2)cc1	99% (active)
CCOC(=O)/C(=C\c1ccc(C(=O)OC)cc1)[Se]c1ccccc1	64.3%
CC/C(=C/c1ccc2c(c1)OCO2)[N+](=O)[O-]	99.7% (active)
CCOC(=O)C1=C(C)NC(=O)NC1c1ccc(N(CCCl)CCCl)cc1Cl (configuration not stated)	24.9%
S=C(S)N1CCOCC1	42.7%
CCOC(=O)c1ccccc1N	-5.7%
C[n+]1c(/C=C/c2ccc(O)c(O)c2)[se]c2ccccc21	82.7% (active)
CS(=O)(=O)[O-].CS(=O)(=O)[O-].NC1CCCCC1N.[Pt+4] (configuration not stated)	92% (active)
COc1ccc2c(c1O)-c1cccc3c1[C@@H](C2)N(CCCl)CC3	57.6%
